Measurements: PubChem BioAssay AID1159580 (chemical genetic matrix, 2015)
About 2,000 (36%) of roughly 5,500 compounds were called active. Roughly 18% stayed inconclusive and do not appear here. Cut-off read from the data, not from the text of the source: active = normalized growth mostly below about 0.91 (no sharp cut-off); inconclusive = no clear call, values can overlap the other calls; inactive = mostly above about 0.92. The list shows a part of the results.

Experiment: chemical genetic growth profiling, strain panel (AID 1159580);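 note: tested at 20 µM; growth read once vehicle control cultures reached saturation at 30 °C; 1 = growth at the plate median or of vehicle wells; lower values mean less growth of the strain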
Conditions: growth OD

Measured: normalized growth

COc1cccc2c1CCC1=CC(=O)CC[C@@]12C
inactive: S. cerevisiae deletion strains, locus YJR075W, strain HOC1, hits give low values 0.973 | S. cerevisiae deletion strains, locus YKL009W, strain mrt4, hits give low values 0.98 | S. cerevisiae deletion strains, locus YKL068W, hits give low values 1 | S. cerevisiae deletion strains, locus YKL085W, strain MDH1 (second series), hits give low values 0.982 | S. cerevisiae deletion strains, locus YKL085W, strain MDH1, hits give low values 0.982 | S. cerevisiae deletion strains, locus YKL160W, strain elf1, hits give low values 1 | S. cerevisiae deletion strains, locus YKL190W, strain CNB1, hits give low values 1.01 | S. cerevisiae deletion strains, locus YKR001C, strain vps1, hits give low values 0.986 | S. cerevisiae deletion strains, locus YKR026C, strain gcn3, hits give low values 0.994 | S. cerevisiae deletion strains, locus YKR091W, strain srl3, hits give low values 0.998 | S. cerevisiae deletion strains, locus YLL001W, strain dnm1, hits give low values 1 | S. cerevisiae deletion strains, locus YLL026W, hits give low values 0.992 | S. cerevisiae deletion strains, locus YLL041C, strain sdh2, hits give low values 0.995 | S. cerevisiae deletion strains, locus YLR027C, strain aat2, hits give low values 1.01 | S. cerevisiae deletion strains, locus YLR039C, strain RIC1, hits give low values 1.1 | S. cerevisiae deletion strains, locus YLR058C, strain SHM2, hits give low values 0.993 | S. cerevisiae deletion strains, locus YLR102C, strain apc9, hits give low values 0.993 | S. cerevisiae deletion strains, locus YLR221C, strain rsa3, hits give low values 0.988 | S. cerevisiae deletion strains, locus YLR258W, strain gsy2, hits give low values 0.999 | S. cerevisiae deletion strains, locus YLR262C, strain YPT6 (second series), hits give low values 1.05 | S. cerevisiae deletion strains, locus YLR262C, strain YPT6, hits give low values 1.1 | S. cerevisiae deletion strains, locus YLR268W, strain sec22, hits give low values 0.973 | S. cerevisiae deletion strains, locus YLR320W, strain mms22, hits give low values 1 | S. cerevisiae deletion strains, locus YLR330W, strain CHS5, hits give low values 0.998 | S. cerevisiae deletion strains, locus YLR342W, strain FKS1 (second series), hits give low values 0.941 | S. cerevisiae deletion strains, locus YLR342W, strain FKS1, hits give low values 0.997 | S. cerevisiae deletion strains, locus YLR357W, strain rsc2, hits give low values 1.02 | S. cerevisiae deletion strains, locus YLR370C, strain arc18, hits give low values 0.99 | S. cerevisiae deletion strains, locus YLR371W, strain rom2, hits give low values 0.988 | S. cerevisiae deletion strains, locus YLR384C, strain iki3, hits give low values 1.02 | S. cerevisiae deletion strains, locus YLR418C, strain cdc73, hits give low values 0.9 | S. cerevisiae deletion strains, locus YML016C, strain PPZ1, hits give low values 0.989 | S. cerevisiae deletion strains, locus YML032C, strain rad52, hits give low values 0.988 | S. cerevisiae deletion strains, locus YML120C, strain ndi1, hits give low values 0.988 | S. cerevisiae deletion strains, locus YML124C, strain tub3, hits give low values 0.988 | S. cerevisiae deletion strains, locus YMR058W, strain fet3, hits give low values 1 | S. cerevisiae deletion strains, locus YMR078C, strain ctf18, hits give low values 0.985 | S. cerevisiae deletion strains, locus YMR125W, strain sto1, hits give low values 1 | S. cerevisiae deletion strains, locus YMR129W, hits give low values 0.991 | S. cerevisiae deletion strains, locus YMR205C, strain PFK2, hits give low values 1 | S. cerevisiae deletion strains, locus YMR223W, strain ubp8, hits give low values 0.964 | S. cerevisiae deletion strains, locus YMR231W, strain pep5, hits give low values 1 | S. cerevisiae deletion strains, locus YMR263W, strain SAP30, hits give low values 0.978 | S. cerevisiae deletion strains, locus YMR307W, strain GAS1, hits give low values 0.957 | S. cerevisiae deletion strains, locus YNL067W, strain RPL9B, hits give low values 0.984 | S. cerevisiae deletion strains, locus YNL071W, strain lat1, hits give low values 1 | S. cerevisiae deletion strains, locus YNL128W, strain TEP1, hits give low values 1.01 | S. cerevisiae deletion strains, locus YNL153C, strain GIM3, hits give low values 0.989 | S. cerevisiae deletion strains, locus YNL209W, strain ssb2, hits give low values 1.02 | S. cerevisiae deletion strains, locus YNL233W, strain BNI4, hits give low values 0.988 | S. cerevisiae deletion strains, locus YNL248C, strain rpa49, hits give low values 1.01 | S. cerevisiae deletion strains, locus YNL250W, strain rad50, hits give low values 0.997 | S. cerevisiae deletion strains, locus YNL271C, strain bni1, hits give low values 0.985 | S. cerevisiae deletion strains, locus YNL298W, strain CLA4, hits give low values 0.969 | S. cerevisiae deletion strains, locus YNL307C, strain MCK1, hits give low values 0.933 | S. cerevisiae deletion strains, locus YNL322C, strain KRE1 (second series), hits give low values 1.01 | S. cerevisiae deletion strains, locus YNL322C, strain KRE1, hits give low values 1 | S. cerevisiae deletion strains, locus YNR049C, strain mso1, hits give low values 1.02 | S. cerevisiae deletion strains, locus YNR052C, strain pop2, hits give low values 0.996 | S. cerevisiae deletion strains, locus YOL006C, strain TOP1, hits give low values 0.863 | S. cerevisiae deletion strains, locus YOL012C, strain htz1 1.1 | S. cerevisiae deletion strains, locus YOL147C, strain pex11, hits give low values 0.982 | S. cerevisiae deletion strains, locus YOR001W, strain rrp6, hits give low values 1.02 | S. cerevisiae deletion strains, locus YOR061W, strain CKA2, hits give low values 0.996 | S. cerevisiae deletion strains, locus YOR069W, strain VPS5, hits give low values 1 | S. cerevisiae deletion strains, locus YOR070C, strain gyp1, hits give low values 1 | S. cerevisiae deletion strains, locus YOR080W, strain dia2, hits give low values 1 | S. cerevisiae deletion strains, locus YOR083W, strain WHI5, hits give low values 1.01 | S. cerevisiae deletion strains, locus YOR106W, strain vam3, hits give low values 1.01 | S. cerevisiae deletion strains, locus YOR136W, strain idh2, hits give low values 0.992 | S. cerevisiae deletion strains, locus YOR144C, strain elg1, hits give low values 0.991 | S. cerevisiae deletion strains, locus YOR184W, strain ser1, hits give low values 0.913 | S. cerevisiae deletion strains, locus YOR265W, strain rbl2, hits give low values 1 | S. cerevisiae deletion strains, locus YOR270C, strain vph1, hits give low values 0.915 | S. cerevisiae deletion strains, locus YOR290C, strain snf2, hits give low values 1.02 | S. cerevisiae deletion strains, locus YOR316C, strain cot1, hits give low values 0.99 | S. cerevisiae deletion strains, locus YPL051W, strain arl3, hits give low values 1 | S. cerevisiae deletion strains, locus YPL055C, strain LGE1, hits give low values 0.946 | S. cerevisiae deletion strains, locus YPL078C, strain atp4, hits give low values 1 | S. cerevisiae deletion strains, locus YPL106C, strain sse1, hits give low values 1.02 | S. cerevisiae deletion strains, locus YPL240C, strain hsp82, hits give low values 0.995 | S. cerevisiae deletion strains, locus YPL241C, strain CIN2, hits give low values 1 | S. cerevisiae deletion strains, locus YPR119W, strain clb2, hits give low values 0.989 | S. cerevisiae deletion strains, locus YPR141C, strain kar3, hits give low values 0.997 | S. cerevisiae deletion strains, locus YPR163C, strain tif3, hits give low values 0.979 | S. cerevisiae deletion strains, locus YPR167C, strain met16, hits give low values 0.983 | S. cerevisiae deletion strains, strain wtn01, hits give low values 0.96 | S. cerevisiae strains, strain wild type, hits give low values 1.01
